Reference: PubChem BioAssay (Tox21)
Records with an inconclusive call do not appear. A call without a number means that no potency is given here. Unmarked numbers belong to inactive results. The source made the active and inactive calls. Unless noted, the call rests on the fitted dose curve; in most records, active means well fitted curve in the direction sought with a large enough effect in the repeat runs; inconclusive means weak or mixed curves; inactive means no such curve, though single readings can be large; an effect the other way counts as inactive or inconclusive.

How the values were obtained:
[1] = qHTS assay to identify small molecule agonists of the peroxisome proliferator-activated receptor delta (PPARd) signaling pathway - cell viability counter screen (AID 743211); further: nearly all actives have a fitted effect of over 55% in size; further: potency means the concentration at half of the fitted maximal effect
Procedure, shortened: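 Tox21 library compounds, delivered in DMSO, were incubated 17 h with PPARd-bla HEK293H cells; cytotoxicity was taken from CellTiter-Glo luminescence read 30 min after reagent addition.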

[2] = biological target: Peroxisome proliferator-activated receptor delta (Homo sapiens) (UniProt Q03181); experiment: qHTS assay to identify small molecule agonists of the peroxisome proliferator-activated receptor delta (PPARd) signaling pathway (AID 743212; calls by dose curve)
Procedure, shortened: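 HEK293H UAS-bla reporter cells, human PPARd system; compounds delivered in DMSO after 5 h plating, then at 37 C. Beta-lactamase FRET read, 2 h RT substrate step.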

[3] = biological target: Peroxisome proliferator-activated receptor delta (Homo sapiens) (UniProt Q03181); experiment: qHTS assay to identify small molecule antagonists of the peroxisome proliferator-activated receptor delta (PPARd) signaling pathway (AID 743215; active means well fitted inhibition curve with a large enough effect in the signal ratio in the repeat runs, not every such curve was filed as active; the % refers to the signal ratio;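 further: cells stimulated with agonist L165041 at 300 nM final during compound exposure; series mostly up to about 62 µM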)
Procedure, shortened: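 Inhibition of L165041-driven (300 nM final) PPARd signaling is scored in HEK293H UAS-bla cells. Exposure lasts 17 h at 37 C; beta-lactamase activity is then read by FRET substrate fluorescence after 2 h at room temperature.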

[4] = biological target: Vitamin D3 receptor (Homo sapiens) (UniProt P11473); experiment: qHTS assay to identify small molecule agonists of the vitamin D receptor (VDR) signaling pathway (AID 743222; calls by dose curve)
Procedure, shortened: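 Quantitative HTS agonist-mode screen: compounds in DMSO were pin-transferred onto VDR-bla cells and incubated 16 h at 37C, 5% CO2. Reporter activity was detected with LiveBLAzer B/G FRET substrate after 2 h at room temperature.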

[5] = qHTS assay to identify small molecule agonists of the farnesoid-X-receptor (FXR) signaling pathway - cell viability counter screen (AID 743218); further: nearly all actives have a fitted effect of over 45% in size; further: potency means the concentration at half of the fitted maximal effect
Procedure, shortened: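 Cytotoxicity counter-screen run in parallel, same wells: FXR-UAS-bla HEK 293T cells dosed 16 h at 37 C, viability read by CellTiter-Glo luminescence after 30 min at room temperature.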

[6] = qHTS assay to identify small molecule antagonists of the farnesoid-X-receptor (FXR) signaling pathway - cell viability counter screen (AID 743221; active means well fitted cell-killing curve with a large enough effect in the repeat runs, not every such curve was filed as active; further: nearly all actives have a fitted effect of over 50% in size)
Procedure, shortened: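 Cytotoxicity is taken from ATP luminescence (CellTiter-Glo, 30 min, room temperature) in FXR-bla HEK 293T cells previously incubated 16 h at 37 C with compound and chenodeoxycholic acid at 50 uM final.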

[7] = qHTS assay to identify small molecule antagonists of the peroxisome proliferator-activated receptor delta (PPARd) signaling pathway - cell viability counter screen (AID 743213); further: nearly all actives have a fitted effect of over 50% in size; further: potency means the concentration at half of the fitted maximal effect
Procedure, shortened: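 HEK293H cells with the PPARd UAS-bla reporter, co-treated 17 h at 37 C with compounds and L165041 (300 nM final), were lysed with CellTiter-Glo. Luminescence indicated viable cell content.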

[8] = biological target: Vitamin D3 receptor (Homo sapiens) (UniProt P11473); experiment: qHTS assay to identify small molecule antagonists of the vitamin D receptor (VDR) signaling pathway (AID 743223; active means well fitted inhibition curve with a large enough effect in the signal ratio in the repeat runs, not every such curve was filed as active; the % refers to the signal ratio)
Procedure, shortened: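 Quantitative HTS in VDR-bla reporter cells stimulated with 1alpha,25-dihydroxyvitamin D3, 3 nM final. Compound exposure 16 h, 37C, 5% CO2. Read-out: beta-lactamase FRET substrate fluorescence, 2 h RT.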

[9] = biological target: Bile acid receptor (Homo sapiens) (UniProt Q96RI1); experiment: qHTS assay to identify small molecule antagonists of the farnesoid-X-receptor (FXR) signaling pathway (AID 743217; active means well fitted inhibition curve with a large enough effect in the signal ratio in the repeat runs, not every such curve was filed as active; the % refers to the signal ratio; further: potency means the concentration at half of the fitted maximal effect)
Procedure, shortened: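 Antagonist mode against 50 uM (final) chenodeoxycholic acid stimulation in FXR-bla HEK 293T cells, 16 h at 37 °C. Inhibition detected as reduced beta-lactamase activity via LiveBLAzer B/G FRET fluorescence after 2 h at room temperature.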

[10] = biological target: Bile acid receptor (Homo sapiens) (UniProt Q96RI1); experiment: qHTS assay to identify small molecule agonists of the farnesoid-X-receptor (FXR) signaling pathway (AID 743220; active means well fitted activation curve with a large enough effect in the signal ratio in the repeat runs, not every such curve was filed as active; the % refers to the signal ratio)
Procedure, shortened: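 Beta-lactamase reporter under UAS control in GeneBLAzer FXR HEK 293T cells (5000/well) measured with LiveBLAzer FRET substrate after 2 h at room temperature. Compound exposure lasted 16 h at 37C.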

Chain of Bile acid receptor (Homo sapiens) (Q96RI1 whole entry, looked up): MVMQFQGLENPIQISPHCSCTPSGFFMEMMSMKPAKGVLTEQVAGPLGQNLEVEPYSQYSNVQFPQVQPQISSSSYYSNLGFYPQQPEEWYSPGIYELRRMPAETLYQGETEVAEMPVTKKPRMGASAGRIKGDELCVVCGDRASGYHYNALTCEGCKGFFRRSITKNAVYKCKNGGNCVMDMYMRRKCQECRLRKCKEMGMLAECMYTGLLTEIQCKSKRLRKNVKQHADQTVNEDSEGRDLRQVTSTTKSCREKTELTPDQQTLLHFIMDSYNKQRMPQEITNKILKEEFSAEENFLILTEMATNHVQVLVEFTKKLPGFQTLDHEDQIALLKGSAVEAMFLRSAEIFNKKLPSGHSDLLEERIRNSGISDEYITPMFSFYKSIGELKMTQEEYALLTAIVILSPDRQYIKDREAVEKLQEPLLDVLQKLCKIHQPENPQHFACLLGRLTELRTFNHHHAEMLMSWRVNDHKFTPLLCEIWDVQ
Chain of Peroxisome proliferator-activated receptor delta (Homo sapiens) (Q03181 whole entry, looked up): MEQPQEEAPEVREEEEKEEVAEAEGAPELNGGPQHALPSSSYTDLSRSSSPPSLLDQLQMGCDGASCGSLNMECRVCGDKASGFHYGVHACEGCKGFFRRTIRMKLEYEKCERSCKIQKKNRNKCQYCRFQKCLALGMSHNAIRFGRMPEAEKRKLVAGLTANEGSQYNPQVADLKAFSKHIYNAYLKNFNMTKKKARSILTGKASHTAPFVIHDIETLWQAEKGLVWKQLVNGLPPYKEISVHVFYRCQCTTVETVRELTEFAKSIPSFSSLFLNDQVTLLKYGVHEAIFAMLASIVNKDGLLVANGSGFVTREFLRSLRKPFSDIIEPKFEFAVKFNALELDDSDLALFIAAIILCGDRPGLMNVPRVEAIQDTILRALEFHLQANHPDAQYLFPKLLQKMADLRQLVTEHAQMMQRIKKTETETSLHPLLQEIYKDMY
Chain of Vitamin D3 receptor (Homo sapiens) (P11473 whole entry, looked up): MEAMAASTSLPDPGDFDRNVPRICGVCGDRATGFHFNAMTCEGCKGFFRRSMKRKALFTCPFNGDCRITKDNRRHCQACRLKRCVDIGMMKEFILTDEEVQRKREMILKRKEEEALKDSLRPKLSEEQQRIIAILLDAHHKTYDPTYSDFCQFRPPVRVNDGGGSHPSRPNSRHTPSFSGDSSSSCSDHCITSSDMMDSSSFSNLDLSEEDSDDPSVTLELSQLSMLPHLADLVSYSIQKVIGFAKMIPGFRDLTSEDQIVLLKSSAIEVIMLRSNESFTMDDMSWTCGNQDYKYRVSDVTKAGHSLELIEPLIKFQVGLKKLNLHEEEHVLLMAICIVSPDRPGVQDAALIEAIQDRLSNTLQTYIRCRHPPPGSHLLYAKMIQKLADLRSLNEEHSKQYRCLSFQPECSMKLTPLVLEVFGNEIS

Row | SMILES | Potency [1] | Potency [2] | Potency [3] | Potency [4] | Potency [5] | Potency [6] | Potency [7] | outcome [8] | Potency [9] | Potency [10]
1 | CCCOC(C(=O)OC1CCN(C)CC1)(c1ccccc1)c1ccccc1 | inactive | inactive | inactive | inactive |  |  |  |  |  | 
2 | C1CCCNCCC1 | inactive | inactive |  | inactive | inactive |  |  |  |  | 
3 | CCCC(=O)Nc1ccc(O)c(C(C)=O)c1 | inactive | inactive | inactive |  | inactive | inactive |  |  |  | 
4 | CCCCCCCC#N | inactive | inactive |  |  | inactive | inactive |  |  |  | 
5 | CC(C)=CCC/C(C)=C/CC/C(C)=C/CO | 38.9 µM (active) |  | inactive | inactive | inactive | inactive | inactive |  |  | 
6 | Nc1cccc(S(=O)(=O)c2cccc(N)c2)c1 | inactive | inactive | inactive | inactive | inactive | inactive |  |  |  | 
7 | CCN(CC)CCNC(=O)c1cc(Br)c(N)cc1OC | inactive | inactive |  | inactive | inactive | inactive |  | inactive |  | 
8 | CCCCCCCCCCCCCCOS(=O)(=O)O | 43.6 µM (active) |  | inactive | inactive | 54.9 µM (active) |  | 43.6 µM (active) | inactive |  | 
9 | CCOCC(O)COc1ccc(NC(=O)CC[S+](C)C)cc1 (configuration not stated) | inactive | inactive | inactive |  | inactive | inactive |  |  | inactive | 
10 | CCOC(=O)NCCOc1ccc(Oc2ccccc2)cc1 | inactive | inactive |  | inactive |  | inactive |  | inactive |  | inactive
11 | CN1CCC(=C2c3ccccc3Sc3ccccc32)CC1 | 26.6 µM (active) | inactive | inactive |  |  |  |  | inactive |  | inactive
12 | Cc1cccc(C)c1NC(=O)CN(CC(=O)O)CC(=O)O | inactive | inactive | inactive | inactive | inactive | inactive |  |  |  | inactive
13 | Cn1c(=O)cc(Oc2ccc(F)cc2F)c2cnc(NCC(C)(C)O)nc21 | inactive | inactive |  |  |  | inactive | inactive |  | 43.6 µM (active) | inactive
14 | O=C1CCC(=O)O1 | inactive | inactive | inactive | inactive | inactive | inactive |  |  | inactive | inactive
15 | C=CC1CC2C=CC1C2 (configuration not stated) | inactive | inactive |  | inactive |  | inactive |  | inactive |  | 
16 | CC/C=C\CCOC(=O)CC | inactive | inactive |  |  |  | inactive | inactive |  |  | 
17 | CCCCCCCC/C=C\CCCCCCCC(=O)OCC | inactive | inactive |  |  | inactive | inactive |  | inactive |  | 
18 | C#Cc1cccc(Nc2ncnc3cc(OCCOC)c(OCCOC)cc23)c1 | inactive | inactive |  |  | inactive | inactive | inactive |  | inactive | inactive

Row | SMILES | Potency [1] | Potency [2] | Potency [3] | Potency [4] | Potency [5] | Potency [6] | Potency [7] | outcome [8] | Potency [9] | Potency [10]
19 | Nc1ccc([N+](=O)[O-])c(C(F)(F)F)c1 | inactive | inactive |  |  | inactive | inactive | inactive | inactive |  | inactive
20 | O=C(O)C1(C(=O)O)CCC1.[NH2-].[NH2-].[Pt+2] | inactive | inactive | inactive |  | inactive | inactive |  |  | inactive | inactive
21 | COc1ccc2cccc(CCNC(C)=O)c2c1 | inactive |  |  | inactive | inactive | inactive | inactive | inactive |  | 
22 | CCCCO | inactive |  |  | inactive | inactive | inactive | inactive | inactive | inactive | 
23 | Brc1c2ccccc2cc2ccccc12 | inactive |  |  |  | inactive | inactive | inactive | inactive |  | 
24 | CC(=O)[O][Al][O]C(C)=O | inactive |  |  |  | inactive | inactive | inactive |  |  | 
25 | CN(C)c1ccc(C(c2ccccc2)c2ccc(N(C)C)cc2)cc1 | inactive |  |  | inactive | inactive | inactive | inactive | inactive |  | 
26 | Nc1ccccc1S(=O)(=O)c1ccccc1 | inactive |  |  | inactive | inactive | inactive | inactive |  | inactive | inactive
27 | COc1ccc(C(=O)N2CCN(CC(=O)N3CCOCC3)CC2)cc1 | inactive |  |  | inactive | inactive | inactive | inactive |  |  | 
28 | Cc1cccc(Nc2ccccc2)c1 | inactive |  |  | inactive | inactive |  | inactive |  | inactive | inactive
29 | COC(=O)c1ccc(I)cc1S(=O)(=O)NC(=O)Nc1nc(C)nc(OC)n1 | inactive |  |  | inactive | inactive | inactive | inactive | inactive |  | 
30 | CCCCCCOC(=O)NC(=N)c1ccc(NCc2nc3cc(C(=O)N(CCC(=O)OCC)c4ccccn4)ccc3n2C)cc1 | 21.1 µM (active) |  |  |  | 26.6 µM (active) |  | 23.7 µM (active) | inactive |  | inactive
31 | NCc1ccccc1Sc1ccccc1CO | inactive |  |  |  | inactive | inactive | inactive | inactive |  | 
32 | Nc1cc(C(=O)O)c(O)c(S(=O)(=O)O)c1 | inactive |  |  |  | inactive | inactive | inactive |  |  | 
33 | O=C1c2ccccc2S(=O)(=O)N1CCCCN1CCN(c2ncccn2)CC1 | inactive |  |  |  | inactive | inactive | inactive |  |  | 
34 | NS(=O)(=O)c1ccc(N2CCCCS2(=O)=O)cc1 | inactive |  |  | inactive | inactive | inactive | inactive | inactive | inactive | inactive
35 | CN(C)CCN(Cc1ccsc1)c1ccccn1 | inactive |  |  | inactive | inactive | inactive | inactive |  |  | 
